Measurements: the supplement of paper PMC11732987, “Enantioselective OTUD7B fragment discovery through chemoproteomics screening and high-throughput optimisation” (Communications Chemistry, 2025)

What was measured:
Assay in all cases: log2 ratio of Biotin-Ahx-Ub-VS probe labelling (fragment/DMSO); higher = less target engagement (more negative = stronger competition), active = hit call of the paper (q ≤ 0.05, log2 ratio ≤ -1)
Conditions in all cases: compound concentration: 200 uM; treatment time: 3 h
USP34 = USP34 (UniProt Q70CQ2)
USP34, sequence (Q70CQ2 whole entry, the tested form may be a part): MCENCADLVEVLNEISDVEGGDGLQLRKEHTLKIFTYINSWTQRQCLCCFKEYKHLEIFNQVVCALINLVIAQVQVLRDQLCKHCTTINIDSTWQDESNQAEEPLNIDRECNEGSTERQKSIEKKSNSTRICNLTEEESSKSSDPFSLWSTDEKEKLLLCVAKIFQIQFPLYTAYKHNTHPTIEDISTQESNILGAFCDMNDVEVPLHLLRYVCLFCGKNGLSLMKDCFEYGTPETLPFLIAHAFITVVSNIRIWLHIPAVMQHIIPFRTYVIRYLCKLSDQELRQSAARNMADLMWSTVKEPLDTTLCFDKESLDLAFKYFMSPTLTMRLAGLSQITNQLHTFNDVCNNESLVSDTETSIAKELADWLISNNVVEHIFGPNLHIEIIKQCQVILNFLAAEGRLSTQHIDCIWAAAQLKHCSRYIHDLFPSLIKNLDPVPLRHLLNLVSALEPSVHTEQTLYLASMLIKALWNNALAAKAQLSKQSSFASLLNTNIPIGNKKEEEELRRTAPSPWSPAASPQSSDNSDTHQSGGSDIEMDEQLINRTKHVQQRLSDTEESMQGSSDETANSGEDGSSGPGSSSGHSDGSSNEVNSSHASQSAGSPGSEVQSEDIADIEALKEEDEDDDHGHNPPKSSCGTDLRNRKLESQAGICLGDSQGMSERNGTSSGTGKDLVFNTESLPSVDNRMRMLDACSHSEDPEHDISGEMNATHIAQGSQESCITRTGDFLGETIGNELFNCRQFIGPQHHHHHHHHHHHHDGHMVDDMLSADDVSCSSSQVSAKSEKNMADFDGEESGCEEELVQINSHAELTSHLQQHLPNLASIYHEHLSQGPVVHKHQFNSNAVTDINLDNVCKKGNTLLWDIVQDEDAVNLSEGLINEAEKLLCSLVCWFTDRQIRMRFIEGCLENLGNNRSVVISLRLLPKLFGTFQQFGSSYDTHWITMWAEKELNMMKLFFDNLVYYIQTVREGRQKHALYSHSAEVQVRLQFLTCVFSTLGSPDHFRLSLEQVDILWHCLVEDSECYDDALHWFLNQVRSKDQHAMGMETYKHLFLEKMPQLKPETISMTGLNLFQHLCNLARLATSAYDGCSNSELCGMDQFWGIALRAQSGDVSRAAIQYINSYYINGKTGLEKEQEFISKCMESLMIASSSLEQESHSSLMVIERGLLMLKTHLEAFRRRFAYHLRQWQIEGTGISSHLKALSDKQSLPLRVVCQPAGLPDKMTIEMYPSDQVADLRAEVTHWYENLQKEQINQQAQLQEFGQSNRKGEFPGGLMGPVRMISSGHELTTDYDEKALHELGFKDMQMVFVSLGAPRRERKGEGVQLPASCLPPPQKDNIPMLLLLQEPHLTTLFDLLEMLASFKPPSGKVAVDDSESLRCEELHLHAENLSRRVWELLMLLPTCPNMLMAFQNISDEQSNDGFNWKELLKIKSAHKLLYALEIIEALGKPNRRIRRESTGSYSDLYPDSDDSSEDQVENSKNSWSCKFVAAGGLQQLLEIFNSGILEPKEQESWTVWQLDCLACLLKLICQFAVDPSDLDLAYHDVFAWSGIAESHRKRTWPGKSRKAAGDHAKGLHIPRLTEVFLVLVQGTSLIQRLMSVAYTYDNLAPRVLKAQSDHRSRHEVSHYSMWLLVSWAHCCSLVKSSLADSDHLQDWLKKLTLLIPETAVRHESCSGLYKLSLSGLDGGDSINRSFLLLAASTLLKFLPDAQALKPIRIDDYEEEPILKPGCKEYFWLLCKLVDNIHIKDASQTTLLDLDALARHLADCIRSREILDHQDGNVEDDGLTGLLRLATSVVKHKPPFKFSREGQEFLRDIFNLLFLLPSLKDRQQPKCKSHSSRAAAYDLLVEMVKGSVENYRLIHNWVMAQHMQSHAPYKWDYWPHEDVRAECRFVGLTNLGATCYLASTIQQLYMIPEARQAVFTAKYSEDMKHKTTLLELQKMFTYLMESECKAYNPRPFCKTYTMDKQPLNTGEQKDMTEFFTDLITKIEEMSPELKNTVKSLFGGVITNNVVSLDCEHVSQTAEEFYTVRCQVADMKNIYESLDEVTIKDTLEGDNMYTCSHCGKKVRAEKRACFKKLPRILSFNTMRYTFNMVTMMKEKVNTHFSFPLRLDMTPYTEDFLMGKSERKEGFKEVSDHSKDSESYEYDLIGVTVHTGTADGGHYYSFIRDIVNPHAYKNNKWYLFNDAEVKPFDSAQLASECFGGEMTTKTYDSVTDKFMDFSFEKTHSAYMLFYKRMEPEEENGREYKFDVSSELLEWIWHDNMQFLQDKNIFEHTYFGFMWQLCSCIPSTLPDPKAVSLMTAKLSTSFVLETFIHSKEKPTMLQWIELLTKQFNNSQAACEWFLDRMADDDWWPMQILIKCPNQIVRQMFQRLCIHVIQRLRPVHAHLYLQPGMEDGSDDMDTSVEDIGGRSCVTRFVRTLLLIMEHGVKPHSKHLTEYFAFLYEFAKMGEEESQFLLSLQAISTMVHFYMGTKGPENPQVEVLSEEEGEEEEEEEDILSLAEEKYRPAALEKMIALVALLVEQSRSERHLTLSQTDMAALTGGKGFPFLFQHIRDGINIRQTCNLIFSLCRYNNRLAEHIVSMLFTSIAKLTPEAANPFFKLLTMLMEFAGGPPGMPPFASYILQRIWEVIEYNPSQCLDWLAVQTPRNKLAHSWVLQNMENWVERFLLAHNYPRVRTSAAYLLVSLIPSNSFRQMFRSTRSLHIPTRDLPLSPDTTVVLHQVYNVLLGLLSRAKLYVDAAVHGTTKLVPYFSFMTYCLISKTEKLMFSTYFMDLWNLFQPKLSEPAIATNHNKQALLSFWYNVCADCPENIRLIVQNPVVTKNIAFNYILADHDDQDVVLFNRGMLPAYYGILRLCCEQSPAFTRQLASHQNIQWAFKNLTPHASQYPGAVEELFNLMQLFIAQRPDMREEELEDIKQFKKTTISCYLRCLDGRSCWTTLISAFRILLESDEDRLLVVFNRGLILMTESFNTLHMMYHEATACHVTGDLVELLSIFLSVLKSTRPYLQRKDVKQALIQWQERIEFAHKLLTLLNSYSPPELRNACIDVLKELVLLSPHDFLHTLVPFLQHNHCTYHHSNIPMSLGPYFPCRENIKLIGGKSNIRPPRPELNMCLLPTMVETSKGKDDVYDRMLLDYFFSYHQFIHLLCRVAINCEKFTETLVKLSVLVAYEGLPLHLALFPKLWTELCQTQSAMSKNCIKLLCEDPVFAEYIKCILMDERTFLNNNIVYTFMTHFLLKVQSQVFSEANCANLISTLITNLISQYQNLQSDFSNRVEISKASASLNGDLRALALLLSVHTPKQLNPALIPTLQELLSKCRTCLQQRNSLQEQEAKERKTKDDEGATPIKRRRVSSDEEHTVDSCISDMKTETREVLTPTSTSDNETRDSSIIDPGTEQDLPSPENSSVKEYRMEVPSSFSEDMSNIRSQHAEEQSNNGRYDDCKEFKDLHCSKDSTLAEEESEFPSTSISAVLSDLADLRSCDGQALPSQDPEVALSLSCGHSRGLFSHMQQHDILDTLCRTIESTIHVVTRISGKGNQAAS
In short: (§1)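 The table lists average log2 ratios of fragment over vehicle, from an unpaired t-test on global-median-normalised Spectronaut label-free quantities. Proteins with ≥2 unique peptides were used. Samples were HEK293T lysate (495 µg) treated in triplicate with fragment at 200 µM or vehicle for 3 h, then with Biotin-Ahx-Ub-VS (0.5 µM final) for 1 h, with labelled DUBs NeutrAvidin-enriched and run by diaPASEF LC-MS/MS.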

USP36 = target: T1, USP36 (UniProt Q9P275)
T1 sequence (whole entry): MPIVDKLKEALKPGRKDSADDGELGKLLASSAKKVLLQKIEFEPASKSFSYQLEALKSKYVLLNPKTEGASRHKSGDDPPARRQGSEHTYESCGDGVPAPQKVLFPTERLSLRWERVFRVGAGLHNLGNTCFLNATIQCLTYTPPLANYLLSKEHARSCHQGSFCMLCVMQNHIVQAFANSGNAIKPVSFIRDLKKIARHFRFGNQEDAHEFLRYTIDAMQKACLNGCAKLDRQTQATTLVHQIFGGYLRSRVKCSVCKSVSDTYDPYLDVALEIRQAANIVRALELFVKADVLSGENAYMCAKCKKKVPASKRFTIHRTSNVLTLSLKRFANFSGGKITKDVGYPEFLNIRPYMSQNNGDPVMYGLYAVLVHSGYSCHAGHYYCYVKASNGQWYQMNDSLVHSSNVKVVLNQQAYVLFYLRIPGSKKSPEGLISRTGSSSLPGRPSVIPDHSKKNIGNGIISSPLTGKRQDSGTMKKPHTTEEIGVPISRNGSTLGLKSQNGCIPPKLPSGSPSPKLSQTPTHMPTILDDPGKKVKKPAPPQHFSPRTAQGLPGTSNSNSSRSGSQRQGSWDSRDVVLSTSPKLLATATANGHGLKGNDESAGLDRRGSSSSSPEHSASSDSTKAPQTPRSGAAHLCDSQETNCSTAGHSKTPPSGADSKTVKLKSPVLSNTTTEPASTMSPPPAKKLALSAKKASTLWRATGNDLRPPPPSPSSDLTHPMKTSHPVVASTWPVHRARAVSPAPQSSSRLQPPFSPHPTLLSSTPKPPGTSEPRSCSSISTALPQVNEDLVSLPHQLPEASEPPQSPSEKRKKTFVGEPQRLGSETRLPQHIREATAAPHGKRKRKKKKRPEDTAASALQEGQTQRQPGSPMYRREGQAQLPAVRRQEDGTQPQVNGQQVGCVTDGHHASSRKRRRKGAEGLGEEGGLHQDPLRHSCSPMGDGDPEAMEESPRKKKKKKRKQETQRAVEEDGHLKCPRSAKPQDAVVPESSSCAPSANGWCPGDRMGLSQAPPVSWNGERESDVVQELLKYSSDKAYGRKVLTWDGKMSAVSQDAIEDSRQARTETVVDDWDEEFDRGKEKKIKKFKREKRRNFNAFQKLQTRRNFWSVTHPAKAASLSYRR
In short: as §1

USP38 = target: T2, USP38 (UniProt Q8NB14)
T2 sequence (whole entry): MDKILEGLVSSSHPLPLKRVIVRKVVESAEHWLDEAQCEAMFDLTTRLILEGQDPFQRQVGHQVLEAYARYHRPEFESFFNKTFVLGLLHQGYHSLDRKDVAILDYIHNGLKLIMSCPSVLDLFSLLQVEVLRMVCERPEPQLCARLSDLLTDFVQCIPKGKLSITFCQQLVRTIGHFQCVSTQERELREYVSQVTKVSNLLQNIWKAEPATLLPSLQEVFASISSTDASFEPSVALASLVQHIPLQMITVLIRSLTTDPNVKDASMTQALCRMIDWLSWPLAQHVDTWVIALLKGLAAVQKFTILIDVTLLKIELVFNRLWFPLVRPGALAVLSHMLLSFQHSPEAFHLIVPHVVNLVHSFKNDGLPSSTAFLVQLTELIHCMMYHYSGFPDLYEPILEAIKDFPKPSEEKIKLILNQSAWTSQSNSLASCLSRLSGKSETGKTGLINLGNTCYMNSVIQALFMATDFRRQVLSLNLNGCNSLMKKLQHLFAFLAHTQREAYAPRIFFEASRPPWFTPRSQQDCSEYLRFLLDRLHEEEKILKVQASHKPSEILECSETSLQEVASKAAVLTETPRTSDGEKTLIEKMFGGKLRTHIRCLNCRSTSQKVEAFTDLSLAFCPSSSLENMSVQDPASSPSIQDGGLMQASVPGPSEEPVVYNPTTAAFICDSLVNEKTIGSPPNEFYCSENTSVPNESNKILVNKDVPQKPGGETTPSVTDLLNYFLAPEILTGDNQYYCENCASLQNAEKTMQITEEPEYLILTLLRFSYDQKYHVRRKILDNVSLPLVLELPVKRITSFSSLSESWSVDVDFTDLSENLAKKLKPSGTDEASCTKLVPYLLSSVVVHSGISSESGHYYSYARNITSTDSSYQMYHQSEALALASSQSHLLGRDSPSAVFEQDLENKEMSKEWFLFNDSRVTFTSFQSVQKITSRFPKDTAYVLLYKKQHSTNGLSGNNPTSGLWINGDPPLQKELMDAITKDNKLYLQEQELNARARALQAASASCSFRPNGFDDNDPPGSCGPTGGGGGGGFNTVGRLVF
In short: as §1

USP39 = target: T3, USP39 (UniProt Q53GS9)
T3 sequence (whole entry): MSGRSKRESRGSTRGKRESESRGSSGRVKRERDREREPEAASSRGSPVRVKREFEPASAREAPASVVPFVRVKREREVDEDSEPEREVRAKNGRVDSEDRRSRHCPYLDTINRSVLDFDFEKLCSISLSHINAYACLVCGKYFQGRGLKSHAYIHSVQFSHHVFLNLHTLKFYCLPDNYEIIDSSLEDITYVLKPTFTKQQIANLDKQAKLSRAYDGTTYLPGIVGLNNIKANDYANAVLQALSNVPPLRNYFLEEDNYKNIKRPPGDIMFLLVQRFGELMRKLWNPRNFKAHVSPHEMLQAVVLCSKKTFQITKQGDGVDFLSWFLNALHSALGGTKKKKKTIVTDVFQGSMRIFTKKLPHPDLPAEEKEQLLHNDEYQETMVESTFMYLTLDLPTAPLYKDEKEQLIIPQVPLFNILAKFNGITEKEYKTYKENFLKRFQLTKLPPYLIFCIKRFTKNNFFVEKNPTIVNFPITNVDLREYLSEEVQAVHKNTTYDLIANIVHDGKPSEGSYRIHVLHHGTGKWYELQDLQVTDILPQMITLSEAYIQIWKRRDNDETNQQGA
In short: as §1

USP4 = target: T4, USP4 (UniProt Q13107)
T4 sequence (whole entry): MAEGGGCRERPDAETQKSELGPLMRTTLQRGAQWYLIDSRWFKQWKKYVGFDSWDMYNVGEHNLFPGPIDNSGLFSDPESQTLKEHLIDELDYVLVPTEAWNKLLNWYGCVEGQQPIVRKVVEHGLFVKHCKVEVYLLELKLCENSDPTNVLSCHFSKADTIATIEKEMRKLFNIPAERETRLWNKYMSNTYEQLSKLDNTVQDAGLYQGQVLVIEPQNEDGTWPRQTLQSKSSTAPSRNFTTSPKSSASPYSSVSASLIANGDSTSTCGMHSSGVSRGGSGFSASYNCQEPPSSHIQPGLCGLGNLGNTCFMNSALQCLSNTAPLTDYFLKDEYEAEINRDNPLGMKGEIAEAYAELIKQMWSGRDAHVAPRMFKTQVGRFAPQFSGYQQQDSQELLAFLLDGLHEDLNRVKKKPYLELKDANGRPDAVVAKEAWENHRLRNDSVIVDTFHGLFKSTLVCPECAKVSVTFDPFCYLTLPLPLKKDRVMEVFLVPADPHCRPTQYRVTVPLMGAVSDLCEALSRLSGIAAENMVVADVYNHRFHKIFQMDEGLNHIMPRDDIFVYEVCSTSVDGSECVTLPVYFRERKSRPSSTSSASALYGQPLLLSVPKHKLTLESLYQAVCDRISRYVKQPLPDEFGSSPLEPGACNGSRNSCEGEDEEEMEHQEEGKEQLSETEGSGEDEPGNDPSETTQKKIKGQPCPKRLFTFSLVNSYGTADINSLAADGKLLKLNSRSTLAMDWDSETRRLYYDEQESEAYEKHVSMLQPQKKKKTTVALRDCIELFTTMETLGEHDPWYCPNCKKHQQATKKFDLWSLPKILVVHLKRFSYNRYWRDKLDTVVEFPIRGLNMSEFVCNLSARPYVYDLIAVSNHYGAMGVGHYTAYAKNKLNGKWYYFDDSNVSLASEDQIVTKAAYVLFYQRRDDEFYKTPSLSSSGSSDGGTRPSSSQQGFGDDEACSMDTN
In short: as §1

Measured: log2 ratio of Biotin-Ahx-Ub-VS probe labelling

O=C(CCl)NC1CCC2(CC1)OCCO2
inactive: USP34 -0.314 | USP36 -0.227 | USP38 -0.0225 | USP39 0.0631 | USP4 -0.0958
